From PubChem BioAssay AID2101 (National Center for Advancing Translational Sciences (NCATS), 2009)
Among all 330,000 compounds or so, about 300 (0.091%) were called active. Roughly 4% stayed inconclusive and do not appear here. The sample holds actives, similar compounds and a random draw of the others, so the mix is not that of the screen. The call rests on the fitted dose curve; in most records, active means well fitted inhibition curve with a large enough effect; inconclusive means small, poorly fitted or top-dose-only effect, or effect the other way, or another doubt; inactive means no such curve, though single readings can be large or run the other way.

biological target: Lysosomal acid glucosylceramidase (Homo sapiens) (UniProt P04062); test: qHTS Assay for Inhibitors and Activators of N370S glucocerebrosidase as a Potential Chaperone Treatment of Gaucher Disease; conditions: N370S GC spleen homogenate, 4MU-glucoside fluorescence; series mostly up to 59.4 µM; activity change, negative = inhibition: at the top concentration;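 further: 0% = full enzyme activity and -100% = no enzyme basal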

Activity change, negative = inhibition, inactive:
C1CCC2OC2C1 (stereo unspecified) 4.47%
CCC1=Nc2cc(C(=O)NCCCN3CCOCC3)ccc2Sc2ccc(Br)cc21 -29.8%
CCCC(Cl)CCCC(Cl)CCC(Cl)CCC(Cl)CCC(Cl)CCCC(Cl)CCC (stereo unspecified) -0.806%
CCCC[C@@H]1C[C@H]1C(NC(=O)c1ccco1)c1ccc(C(=O)OC)cc1 (stereo partly specified) -2.07%
Cc1ccc(-n2nc(C)c(C(=O)O)c2-n2cccc2)cc1 -10.4%
CC(=O)N1CCOc2ccc(S(=O)(=O)N3CCN(c4cccc(C(F)(F)F)c4)CC3)cc21 -3.52%
COC(=O)[C@@]1(C)C=C[C@@H](Cc2ccccc2)N1C(C)=O -6.27%
NCCC(=O)c1ccccc1N 2.36%
C=C1CCN(C(CC(C)C)C(=O)NCc2cc(OC)c(OC)c(OC)c2)S(=O)(=O)c2ccccc21 (stereo unspecified) -17%
O=C(CCNS(=O)(=O)c1ccccc1)NCCCc1ccccc1 -3.56%
N#CCC(=O)Nc1ccc(C(=O)OCC(=O)Nc2sc3c(c2C#N)CCCC3)cc1
COc1ccccc1C(=O)Nc1ccc(C)c(S(=O)(=O)N2CCCCC2)c1 -1.07%
CCc1nnc(NC(=O)C2CCN(C(=O)c3ccccc3C)CC2)s1 -0.449%
BrC1C(Br)C(Br)C(Br)C(Br)C1Br (stereo unspecified) 7.49%
O=C(CSc1nnc(COc2ccc(Cl)cc2)n1Cc1ccco1)N1CCNC1=O 1.42%
O=C(CN1CCN(C2CCS(=O)(=O)C2)CC1)N1N=C(c2ccc(Cl)cc2)CC1c1ccco1 (stereo unspecified) -0.578%
Cn1c(N)c(C(=O)COC(=O)c2cc(C(F)(F)F)nc3c(C(F)(F)F)cccc23)c(=O)n(C)c1=O -1.81%
O=C(CSc1nnc(CN2CCCC2)n1-c1ccc(F)cc1)c1ccc2c(c1)OCO2 -3.16%
CC(C)C[C@H](NC(=O)[C@H](O)[C@H](N)Cc1ccccc1)C(=O)O -1.12%
C=C1/C(=C\C=C2\CCCC3(C)C2CCC3C(C)/C=C/C(O)C2CC2)CC(O)CC1O (stereo unspecified) -4.51%
Cc1cc2nc3c(=O)[nH]c(=O)nc-3n(C[C@H](O)[C@H](O)[C@H](O)CO)c2cc1C 2.13%
CCN(CC)S(=O)(=O)c1ccc(CNC(=O)CN2C(=O)NC3(CCc4ccccc43)C2=O)cc1 (stereo unspecified) 1.57%
CC1CCN(C(=O)COC(=O)CCC(=O)c2cccs2)CC1 -8.17%
Cc1nc(-c2ccc(F)cc2)c(CC(=O)N(C)CC(=O)Nc2c(C)cccc2C)s1 -17.5%
COc1ccc(CCNC(=O)COC(=O)Cc2cccc(F)c2)cc1 -3.01%
CC(C)(Oc1ccc(Cl)cc1)C(=O)OCC(=O)NCCc1ccc(S(N)(=O)=O)cc1 -2.49%
